PfHsp40 yeast – compounds rescuing yeast from Plasmodium falciparum HSP40 toxicity; S. cerevisiae expressing PfHsp40, growth rescue, ATP luminescence; growth rescue, % at 12.5 µM; actives 0.68% (n = 340,000); AID 504582; in the data active = growth rescue above about 28%, passing the limit was not always enough;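 also: yeast W303a lacking pdr1 and pdr3 grown in galactose medium; growth measured after three days at 30 °C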
Mtb BioA inh – inhibitors of Mycobacterium tuberculosis BioA enzyme; purified M. tuberculosis BioA enzyme, plate reader; inhibition, % at 9.99 µM; actives 0.096% (n = 360,000); AID 602481; in the data active = inhibition above about 40%
DUSP3 inh – inhibitors of human VHR1 phosphatase (DUSP3); P51452; recombinant VHR phosphatase, pNPP absorbance; inhibition, % at 13.3 µM; actives 0.52% (n = 290,000); AID 1654; in the data active = inhibition above about 50%
Yp Topo-I inh – blocks Yersinia pestis topoisomerase I activity; AID 504884; activity, % at 10 µM; actives 0.064% (n = 360,000); Y. pestis Topo-I cleavage product accumulation, plate reader; in the data active = activity above about 50%, passing the limit was not always enough
TcdB inh – inhibitors of Clostridioides difficile toxin B glycohydrolase. TcdB glycohydrolase enzymatic assay, plate reader. actives 0.24% (n = 350,000). inhibition, % at 9.99 µM. P18177; in the data active = inhibition above about 10%
Target sequence (P18177 whole entry, looked up): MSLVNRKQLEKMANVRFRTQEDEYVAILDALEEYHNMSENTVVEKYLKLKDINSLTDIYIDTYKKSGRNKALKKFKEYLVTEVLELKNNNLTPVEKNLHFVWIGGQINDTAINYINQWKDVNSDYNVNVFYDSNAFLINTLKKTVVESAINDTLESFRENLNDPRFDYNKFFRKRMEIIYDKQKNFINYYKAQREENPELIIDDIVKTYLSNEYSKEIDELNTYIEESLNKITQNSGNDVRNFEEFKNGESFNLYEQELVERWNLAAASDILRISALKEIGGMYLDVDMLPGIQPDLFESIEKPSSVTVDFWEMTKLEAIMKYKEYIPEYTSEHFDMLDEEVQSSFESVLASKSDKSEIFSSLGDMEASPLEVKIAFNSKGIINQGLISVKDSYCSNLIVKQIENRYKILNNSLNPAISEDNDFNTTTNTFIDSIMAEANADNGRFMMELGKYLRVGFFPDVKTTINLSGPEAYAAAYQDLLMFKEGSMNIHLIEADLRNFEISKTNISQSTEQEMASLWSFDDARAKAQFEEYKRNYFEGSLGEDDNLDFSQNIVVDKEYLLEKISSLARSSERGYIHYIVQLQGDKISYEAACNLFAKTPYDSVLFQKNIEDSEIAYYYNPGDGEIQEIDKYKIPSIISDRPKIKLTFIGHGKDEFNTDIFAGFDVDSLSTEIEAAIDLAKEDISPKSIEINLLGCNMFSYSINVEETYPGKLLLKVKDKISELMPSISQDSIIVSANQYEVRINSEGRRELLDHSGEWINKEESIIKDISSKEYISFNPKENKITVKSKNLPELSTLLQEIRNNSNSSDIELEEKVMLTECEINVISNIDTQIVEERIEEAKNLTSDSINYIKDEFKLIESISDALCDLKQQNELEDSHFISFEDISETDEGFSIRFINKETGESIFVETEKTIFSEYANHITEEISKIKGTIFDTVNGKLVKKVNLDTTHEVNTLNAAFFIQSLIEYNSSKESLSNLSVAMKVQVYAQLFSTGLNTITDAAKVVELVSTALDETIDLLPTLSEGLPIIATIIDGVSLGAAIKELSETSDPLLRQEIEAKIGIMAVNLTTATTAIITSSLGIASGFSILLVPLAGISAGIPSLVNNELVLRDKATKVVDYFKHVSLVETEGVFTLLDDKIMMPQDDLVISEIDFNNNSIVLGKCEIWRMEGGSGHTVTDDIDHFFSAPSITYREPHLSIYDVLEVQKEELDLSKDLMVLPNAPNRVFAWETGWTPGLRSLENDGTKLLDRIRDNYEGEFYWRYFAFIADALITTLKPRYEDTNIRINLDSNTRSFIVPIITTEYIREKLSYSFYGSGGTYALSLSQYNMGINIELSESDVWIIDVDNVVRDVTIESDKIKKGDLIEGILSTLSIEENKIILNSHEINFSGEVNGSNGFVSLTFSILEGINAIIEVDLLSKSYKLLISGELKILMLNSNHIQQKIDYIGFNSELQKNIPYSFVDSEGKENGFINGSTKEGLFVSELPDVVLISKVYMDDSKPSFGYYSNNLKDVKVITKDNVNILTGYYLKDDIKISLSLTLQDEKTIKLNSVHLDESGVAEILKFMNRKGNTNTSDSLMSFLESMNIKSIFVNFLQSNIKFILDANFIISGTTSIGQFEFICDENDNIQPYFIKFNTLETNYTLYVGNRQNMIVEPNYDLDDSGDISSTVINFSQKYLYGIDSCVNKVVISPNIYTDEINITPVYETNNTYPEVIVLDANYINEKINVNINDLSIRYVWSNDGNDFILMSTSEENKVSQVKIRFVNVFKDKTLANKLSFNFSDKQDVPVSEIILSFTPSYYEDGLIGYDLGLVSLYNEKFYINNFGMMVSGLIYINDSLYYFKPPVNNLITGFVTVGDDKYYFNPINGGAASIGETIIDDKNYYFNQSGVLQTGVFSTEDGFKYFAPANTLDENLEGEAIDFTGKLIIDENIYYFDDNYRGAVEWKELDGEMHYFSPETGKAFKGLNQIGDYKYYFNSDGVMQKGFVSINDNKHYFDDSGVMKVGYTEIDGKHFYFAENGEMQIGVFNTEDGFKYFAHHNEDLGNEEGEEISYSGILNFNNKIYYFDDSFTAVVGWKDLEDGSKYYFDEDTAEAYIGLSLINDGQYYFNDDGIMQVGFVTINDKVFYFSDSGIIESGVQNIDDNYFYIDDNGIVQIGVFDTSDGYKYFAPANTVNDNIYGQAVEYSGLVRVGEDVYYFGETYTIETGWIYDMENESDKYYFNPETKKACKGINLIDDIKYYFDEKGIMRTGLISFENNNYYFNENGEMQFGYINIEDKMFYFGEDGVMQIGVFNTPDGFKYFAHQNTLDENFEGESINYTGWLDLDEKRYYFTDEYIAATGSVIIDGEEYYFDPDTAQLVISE
Vc quorum ag – induces V. cholerae light production without autoinducers. AID 588436. actives 0.16% (n = 350,000). V. cholerae BH1578 lux reporter, luminescence, 6 h. activation, % at 18.7 µM; in the data active = activation mostly above about 9.7%, no sharp cut-off
* = called active by the depositor. Sampled rows, rich in hits. Any-hit rate of the full collection: about 1.2%.

Results for Cc1ccc(N2C(=O)C3Sc4[nH]c(=O)sc4C(c4ccccc4)C3C2=O)cc1 (stereo not drawn) ?
PfHsp40 yeast: 1; Mtb BioA inh: 2; DUSP3 inh: 20; Yp Topo-I inh: -6; Vc quorum ag: active

How did Nc1ccc(C2(c3ccc(N)cc3)C(=O)Nc3ccccc32)cc1 do in these assays?
PfHsp40 yeast: -1; DUSP3 inh: 53*; Yp Topo-I inh: -7; TcdB inh: 1; Vc quorum ag: -3

What do the screens show for `Cc1onc(-c2ccccc2)c1C(=O)N/N=C/c1cn(C)c2ccccc12`?
PfHsp40 yeast: 0; Mtb BioA inh: 0; DUSP3 inh: 22; Yp Topo-I inh: 12; TcdB inh: 13*; Vc quorum ag: inactive

How did Cn1c(SCC(=O)Nc2ccccc2F)nnc1-c1cccs1 do in these assays?
PfHsp40 yeast: 0; DUSP3 inh: 54*; Yp Topo-I inh: -1; TcdB inh: 0; Vc quorum ag: 0

Results for COCCCNC(=O)C1CCCN(S(=O)(=O)c2cccc3nsnc23)C1 (stereo not drawn) ?
PfHsp40 yeast: 0; Mtb BioA inh: 1; DUSP3 inh: 53*; Yp Topo-I inh: 2; TcdB inh: 1; Vc quorum ag: -1

What do the screens show for `CCCNC(=S)N1CCN(c2nc(C)nc3sc4c(c23)CCCC4)CC1`?
PfHsp40 yeast: 32*; Mtb BioA inh: 11; DUSP3 inh: 2; Yp Topo-I inh: 23; TcdB inh: 1; Vc quorum ag: 0

What do the screens show for `CCCCn1c(N)c(Sc2ccccc2[N+](=O)[O-])c(=O)[nH]c1=O`?
PfHsp40 yeast: 0; Mtb BioA inh: 1; DUSP3 inh: 51*; Yp Topo-I inh: 0; TcdB inh: -1; Vc quorum ag: -4

What do the screens show for `O=C(OC1CCCCC1)c1ccc2c(c1)C1C=CCC1C(C(=O)O)N2` (stereo not drawn)?
DUSP3 inh: 87*

What do the screens show for `CNC(=S)N/N=C/c1c(C(=O)OC)cnn1-c1ccc(F)cc1F`?
PfHsp40 yeast: -1; Mtb BioA inh: 0; DUSP3 inh: 10; Yp Topo-I inh: -2; TcdB inh: 12*; Vc quorum ag: -1

What do the screens show for `CCN(Cc1ccc(OC)c(COC)c1)CC1CCCN(CCc2cccc(F)c2)C1` (stereo not drawn)?
PfHsp40 yeast: 0; Mtb BioA inh: -1; DUSP3 inh: 36; Yp Topo-I inh: 31; TcdB inh: 0; Vc quorum ag: -2

Results for COc1ccccc1-c1ccc([C@@H]2[C@@H]3CN(S(=O)(=O)c4ccc(-c5ccccc5)cc4)C[C@H]2N3)cc1 ?
TcdB inh: -6

How did CCCNC(=O)c1ccc(S(N)(=O)=O)cc1 do in these assays?
PfHsp40 yeast: -1; Mtb BioA inh: -2; DUSP3 inh: 18; Yp Topo-I inh: 6; TcdB inh: 0; Vc quorum ag: 0

What do the screens show for `Cc1ccc2cc(CN(Cc3ccco3)C(=O)c3cccs3)c(=O)[nH]c2c1`?
PfHsp40 yeast: 42*; Mtb BioA inh: 2; DUSP3 inh: 6; Yp Topo-I inh: 31

How did Cc1csc2nc(O)c(C(=O)NC3CCCCC3)c(=O)n12 do in these assays?
PfHsp40 yeast: 165*; Mtb BioA inh: -1; Yp Topo-I inh: 10; TcdB inh: 1; Vc quorum ag: -1

How did CNC[C@@H]1Oc2c(NS(=O)(=O)c3ccc(Cl)cc3)cccc2C(=O)N([C@H](C)CO)C[C@@H]1C do in these assays?
Mtb BioA inh: 0; TcdB inh: 0

Results for CCCC(=O)NC(c1ccc(C(C)C)cc1)c1ccc2cccnc2c1O (stereo not drawn) ?
PfHsp40 yeast: -2; Mtb BioA inh: -1; DUSP3 inh: 6; Yp Topo-I inh: 38; TcdB inh: 4; Vc quorum ag: 1

How did Cn1c(Oc2ccccc2NCc2cccc(Br)c2)cc(=O)n(C)c1=O do in these assays?
PfHsp40 yeast: -1; Mtb BioA inh: 1; DUSP3 inh: 30; Yp Topo-I inh: 24; Vc quorum ag: -1

What do the screens show for `COc1cnc(-c2ccccn2)nc1N(C)c1ccccc1`?
PfHsp40 yeast: 183*; Mtb BioA inh: 1; DUSP3 inh: 9; Yp Topo-I inh: 4; TcdB inh: 2; Vc quorum ag: inactive
